From PubChem BioAssay
The source made the active and inactive calls. Unless noted, no rule for the calls is given here.

Columns and labels:
[1] = HepG2 liver cancer cell viability effects, profiling panel, resazurin fluorescence, 24 h, PK04 Diversity Set (AID 1172); settings: higher = more signal
[2] = basal S. cerevisiae growth modulation, no modifier, primary screen, OD600, strain BY4716, 24 h, basal condition (AID 1173); settings: OD600, 24 h, higher = more signal, called active from +8 up or from −8 down
[3] = MM1S myeloma cell viability, profiling panel, resazurin fluorescence, basal, 24 h, PK04 Diversity Set (AID 1174); settings: higher = more signal, called active from +8 up or from −8 down;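 also: MM1S multiple myeloma cell line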
[4] = molecular target: Dihydroorotate dehydrogenase (quinone), mitochondrial (Plasmodium falciparum (isolate 3D7)) (UniProt Q08210); assay: PfDHODH enzyme inhibitors, primary screen, biochemical, C-terminal His tag, absorbance 600 nm (AID 1175); settings: DCIP absorbance 600 nm, higher = more signal, called active from +8 up or from −8 down;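 also: recombinant parasite enzyme with a five histidine tag at its C terminus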
Chain of Dihydroorotate dehydrogenase (quinone), mitochondrial (Plasmodium falciparum (isolate 3D7)) (Q08210 whole entry, looked up): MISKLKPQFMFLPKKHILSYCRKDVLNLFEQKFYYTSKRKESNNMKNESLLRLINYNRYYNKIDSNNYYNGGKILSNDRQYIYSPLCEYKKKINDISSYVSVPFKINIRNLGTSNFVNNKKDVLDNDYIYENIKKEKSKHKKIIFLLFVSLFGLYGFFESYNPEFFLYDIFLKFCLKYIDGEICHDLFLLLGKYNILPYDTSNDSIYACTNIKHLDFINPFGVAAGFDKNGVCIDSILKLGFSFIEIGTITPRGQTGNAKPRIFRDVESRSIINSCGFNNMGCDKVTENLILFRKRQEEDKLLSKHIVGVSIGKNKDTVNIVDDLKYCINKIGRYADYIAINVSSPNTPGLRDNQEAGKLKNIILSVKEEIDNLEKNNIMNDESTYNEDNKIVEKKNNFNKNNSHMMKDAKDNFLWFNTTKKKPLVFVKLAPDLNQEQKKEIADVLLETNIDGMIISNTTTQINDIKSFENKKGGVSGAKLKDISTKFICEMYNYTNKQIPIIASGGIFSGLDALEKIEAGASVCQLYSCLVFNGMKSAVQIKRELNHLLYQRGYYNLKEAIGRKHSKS

[5] = S. cerevisiae RM11-1a growth modifiers, primary screen, strain RM11-1a, OD600, basal, 24 h (AID 1177); settings: OD600, 24 h, higher = more signal, called active from +8 up or from −8 down;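 also: cultures grown under basal conditions with no added stressor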
[6] = E. coli acrAB mutant growth effects, primary screen, E. coli filamentation inducers, strain DRC39, OD650, 24 h (AID 1178); settings: higher = more signal, called active from +8 up or from −8 down;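 also: growth measured as culture turbidity by optical density at 650 nm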
[7] = E. coli acrAB mutant growth effects, primary screen, E. coli filamentation inducers, strain DRC39, OD650, 48 h (AID 1179);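 also: screen aims at cell division blockers that make cells filament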; settings: E. coli DRC39 delta-acrAB growth, higher = more signal, called active from +8 up or from −8 down
[8] = RPMI8226 myeloma cell viability, profiling panel, resazurin fluorescence, basal, 24 h, PK04 Diversity Set (AID 1180); settings: higher = more signal;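 also: RPMI8826 multiple myeloma cell line at 5000 cells per well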
[9] = molecular target: E3 ubiquitin-protein ligase XIAP (Homo sapiens) (UniProt P98170); assay: XIAP binders, primary screen, biophysical, small-molecule microarray, fluorescence 635 nm (AID 1181); settings: small-molecule microarray binding, higher = more signal;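 also: score merges 667 nm emission and signal to noise over triplicate slides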
Chain of E3 ubiquitin-protein ligase XIAP (Homo sapiens) (P98170 whole entry, looked up): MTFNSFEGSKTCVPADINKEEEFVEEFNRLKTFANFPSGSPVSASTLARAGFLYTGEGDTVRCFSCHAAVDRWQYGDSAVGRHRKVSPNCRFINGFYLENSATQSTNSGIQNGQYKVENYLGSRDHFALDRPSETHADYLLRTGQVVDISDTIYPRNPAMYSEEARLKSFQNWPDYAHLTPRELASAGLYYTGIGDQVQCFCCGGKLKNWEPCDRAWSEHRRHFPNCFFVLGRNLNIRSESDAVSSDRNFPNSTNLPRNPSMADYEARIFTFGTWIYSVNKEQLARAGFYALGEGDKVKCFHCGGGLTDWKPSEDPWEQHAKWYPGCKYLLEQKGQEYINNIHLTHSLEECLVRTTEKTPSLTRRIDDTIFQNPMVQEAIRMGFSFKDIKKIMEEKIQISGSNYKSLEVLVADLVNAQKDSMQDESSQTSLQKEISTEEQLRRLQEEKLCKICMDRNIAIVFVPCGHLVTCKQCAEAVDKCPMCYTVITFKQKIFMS

[10] = tested on: XIP peptide (Xip251-270) binding; assay: small-molecule binders of XIP peptide, primary screen, biochemical, small-molecule microarray, fluorescence 635/667 nm, 0.1 µg/mL protein (AID 1182); settings: fluorescent protein binding, 635 nm, higher = more signal, called active from +8 up or from −8 down
XIP peptide (Xip251-270) = assay: small-molecule binders of XIP peptide, primary screen, biochemical, small-molecule microarray, fluorescence 635/667 nm, 0.5 µg/mL protein (AID 1183); settings: small-molecule microarray binding, fluorescence 635 nm; higher = more signal
[11] = Plasmodium falciparum growth inhibition, primary screen, strain 3D7, DAPI fluorescence, 100 nL (AID 1184);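 also: parasites grown inside human red blood cells in medium with human serum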; settings: P. falciparum 3D7 growth, 3 d, higher = more signal
[12] = molecular target: Homeobox protein Hox-A13 (Mus musculus) (UniProt Q62424); assay: inhibitors of HoxA13-DNA binding, primary screen, biochemical, fluorescence polarization, labeled oligonucleotide (AID 1185); settings: 15 min, higher = more signal, called active from +8 up or from −8 down
Chain of Homeobox protein Hox-A13 (Mus musculus) (Q62424 whole entry, looked up): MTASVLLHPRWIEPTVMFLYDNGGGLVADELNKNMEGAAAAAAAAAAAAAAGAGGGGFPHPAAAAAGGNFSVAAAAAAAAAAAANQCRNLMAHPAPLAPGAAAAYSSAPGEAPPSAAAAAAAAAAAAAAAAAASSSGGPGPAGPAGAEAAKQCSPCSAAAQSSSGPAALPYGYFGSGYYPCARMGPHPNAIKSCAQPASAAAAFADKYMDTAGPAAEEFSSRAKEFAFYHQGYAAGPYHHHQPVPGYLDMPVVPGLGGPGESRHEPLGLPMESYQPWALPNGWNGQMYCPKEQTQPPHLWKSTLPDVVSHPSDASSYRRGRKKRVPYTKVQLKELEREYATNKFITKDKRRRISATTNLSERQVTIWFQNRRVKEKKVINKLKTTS

[13] = inhibitors of hydroxyurea-induced Chk1 phosphorylation, primary screen, imaging, HeLa, phospho-Chk1 antibody, percent positive cells (AID 1186); settings: hydroxyurea-induced phospho-Chk1 immunofluorescence imaging, higher = more signal
[14] = inhibitors of hydroxyurea-induced Chk1 phosphorylation, primary screen, imaging, HeLa, phospho-Chk1 nuclear intensity (AID 1187); settings: hydroxyurea-induced phospho-Chk1 immunofluorescence imaging, higher = more signal

Row | SMILES | z-score [1] | z-score [2] | z-score [3] | composite z-score [4] | z-score [5] | z-score [6] | z-score [7] | z-score [8] | composite z-score [9] | composite z-score [10] | composite z-score (XIP peptide (Xip251-270)) | z-score [11] | z-score [12] | z-score [13] | z-score [14]
1 | C[C@@H]1CC[C@H]2C(=O)N3[C@@H](CC[C@@H](C)[C@@H]3c3cccc(N4CCOCC4)c3)C(=O)N2[C@H]1c1cccc(N2CCOCC2)c1 | 0.728 | -0.0109 (inactive) | 1.04 (inactive) | 0.148 (inactive) | 1.35 (inactive) | 0.203 (inactive) | 0.202 (inactive) | 1.39 | -0.165 | 0.66 (inactive) | 0.705 | -0.529 | -4.07 (inactive) |  | 
2 | CO[C@H]1COC(=O)[C@@H](C)NC(=O)CC=C[C@@H](C)[C@H](OC)COC(=O)CC=C[C@@H]1C | 1.16 | -2.42 (inactive) | 0.563 (inactive) | -0.336 (inactive) | -2.65 (inactive) | 1.03 (inactive) | 0.505 (inactive) | 0.477 | -0.271 | 0.649 (inactive) | 0.517 | -0.243 | 0.334 (inactive) |  | 
3 | CO[C@@H]1COC(=O)CC=C[C@@H](C)[C@H](OC)COC(=O)CC=C[C@H]1C | 0.994 | -1.43 (inactive) | 0.176 (inactive) | -0.136 (inactive) | -0.658 (inactive) | 0.642 (inactive) | 0.505 (inactive) | 0.854 | 0.0891 | -0.583 (inactive) | 0.428 | 0.674 | -0.26 (inactive) |  | 
4 | C[C@@H]1NC(=O)CC=C[C@@H](C)[C@@H]2C=C[C@H](O)[C@@H](COC(=O)[C@H](C)NC(=O)CC=C[C@@H](C)[C@@H]3C=C[C@H](O)[C@@H](COC1=O)O3)O2 | -0.0969 | -2.21 (inactive) | 0.668 (inactive) | 0.633 (inactive) | -1.76 (inactive) | 0.953 (inactive) | 0.264 (inactive) | 0.526 | -0.135 | -0.217 (inactive) | 0.221 | -1.47 | 0.881 (inactive) |  | 
5 | CO[C@H]1COC(=O)[C@H](Cc2ccccc2)NC(=O)CC=C[C@@H](C)[C@H](OC)COC(=O)CC=C[C@@H]1C | 0.471 | -1.43 (inactive) | 0.0446 (inactive) | 0.0048 (inactive) | -1.06 (inactive) | 0.373 (inactive) | 0.53 (inactive) | 0.562 | 0.0525 | -0.707 (inactive) | 0.0418 | 0.0348 | 1.05 (inactive) |  | 
6 | CSCC[C@@H]1NC(=O)CC=C[C@@H](C)COC(=O)[C@H](CCSC)NC(=O)CC=C[C@@H](C)COC1=O | 0.413 | -1.37 (inactive) | 0.94 (inactive) | 0.576 (inactive) | -1.46 (inactive) | -0.251 (inactive) | -0.407 (inactive) | 0.613 | -0.243 | 0.223 (inactive) | -0.467 | -0.145 | 1.03 (inactive) |  | 
7 | C[C@@H]1C=CCC(=O)OC[C@H]2O[C@@H](C=C[C@@H]2O)[C@H](C)C=CCC(=O)OC[C@H]2O[C@H]1C=C[C@@H]2O | -0.269 | -2.13 (inactive) | 0.689 (inactive) | -3.68 (inactive) | -2.89 (inactive) | 0.552 (inactive) | -1.41 (inactive) | 0.807 | -0.039 | 0.424 (inactive) | 0.466 | -2.25 | -1.31 (inactive) |  | 
8 | COc1ccc(-c2ccccc2[C@@H]2N[C@H](C(=O)O)CC[C@H]2C)cc1 | 0.0637 | -0.611 (inactive) | 1.37 (inactive) | 0.577 (inactive) | 0.649 (inactive) | -0.892 (inactive) | 0.0279 (inactive) | 1.61 | -0.113 | 0.351 (inactive) | 0.0228 | -0.907 | 1.08 (inactive) |  | 
9 | CO[C@H]1COC(=O)CC=C[C@H](C)[C@@H](OC)COC(=O)CC=C[C@@H]1C | 1.4 | -1.65 (inactive) | 1.18 (inactive) | 0.522 (inactive) | -1.38 (inactive) | 1.2 (inactive) | 1.21 (inactive) | 0.749 | -0.199 | 0.878 (inactive) | 0.695 | 0.648 | -0.307 (inactive) |  | 
10 | [N-]=[N+]=NCc1ccccc1C[C@@]1(C(=O)N2CCOCC2)N=C(c2ccc(OCCCO)cc2)O[C@@H]1c1ccccc1N=[N+]=[N-] | 0.164 | -1.37 (inactive) | -1.22 (inactive) | 0.503 (inactive) | 1.12 (inactive) | 2.06 (inactive) | 0.612 (inactive) | -1.62 | 0.152 | 1.4 (inactive) | 0.711 | -1.98 | -0.217 (inactive) | -0.269 (inactive) | 0.0427 (inactive)
11 | O=C1O[C@@H](c2ccccc2)[C@@H](c2ccccc2)N2[C@@H](c3ccccc3OCCO)[C@]3(C(=O)Nc4ccc(C#CC5=CCCCC5)cc43)[C@@H](C(=O)O)[C@H]12 | 0.172 | -0.5 (inactive) | -2.81 (inactive) | -4.84 (inactive) | 3.46 (inactive) | 0.175 (inactive) | 0.45 (inactive) | -5.59 | 0.105 | 0.364 (inactive) | 0.305 | -0.662 | -3.14 (inactive) | -0.379 (inactive) | -0.318 (inactive)
